Source: PubChem BioAssay
Where “and” joins values, the source holds several entries; their conditions need not be identical. Equal entries are not always repeated. Calls of active or inactive are those of the source.

Columns and labels:
[1] = target: Albumin (Bos taurus) (UniProt P02769); test: bovine serum albumin binders on microarray, profiling panel, artefact control for SMM control protein annotation, biochemical, small-molecule microarray, Alexa647 label, 635/667 nm fluorescence (AID 1118); settings: BSA-A647 binding, fluorescence 635 nm, higher = more signal;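 further: score merges 667 nm emission intensity and signal-to-noise per printed compound spot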
[2] = small-molecule microarray binders of probe aXIP, primary screen, biochemical, NeuroSMM set, 635/667 nm fluorescence (AID 1119); settings: higher = more signal, called active from +8 up or from −8 down;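 further: probe is the protein aXip251-270 applied at 1 µg/mL to compound-printed slides; binding of probe to printed compounds measured as 667 nm fluorescence plus signal to noise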
[3] = small-molecule binders of probe aNOTCH3, primary screen, biochemical, small-molecule microarray, 635/667 nm fluorescence (AID 1120); settings: higher = more signal;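 further: probe is a biotin-tagged antibody raised against NOTCH3 rather than NOTCH3 protein; score merges spot fluorescence near 667 nm with spot signal to noise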
[4] = small-molecule binders of probe aNOTCH2, primary screen, biochemical, small-molecule microarray, 635/667 nm fluorescence (AID 1121); settings: higher = more signal;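 further: score merges feature fluorescence read at 667 nm with its signal to noise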
[5] = target: Carbonic anhydrase 2 (Homo sapiens) (UniProt P00918); test: CAII small-molecule binders, profiling panel, biochemical, small-molecule microarray, Alexa647-labelled CAII (AID 1122); settings: CAII-A647 binding fluorescence, higher = more signal
[6] = COS7 lysate on small-molecule microarray, probe aHis, 635 nm (AID 1123); settings: COS7 cell lysate, fluorescence, higher = more signal;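 further: z-score combines 667nm fluorescence intensity with signal-to-noise per printed compound spot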
[7] = compound binding in COS7 lysate, probe aLAP1, primary screen, cell lysate, small-molecule microarray (AID 1124); settings: probe aLAP1, fluorescence, higher = more signal;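 further: lysate comes from COS7 cells expressing LAP1 and is applied at 0.3 µg/mL; score merges spot fluorescence near 667 nm with signal-to-noise over triplicate slides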
[8] = test system: Sam68 (KHDRBS1); test: Sam68 small-molecule binders, primary screen, biochemical, small-molecule microarray, 635 nm fluorescence (AID 1125); settings: small-molecule microarray binding, higher = more signal;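 further: score merges 667 nm channel intensity with signal to noise over triplicate slides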
[9] = test system: Chordin-like protein 2 (CHRDL2); test: CHRDL2 small-molecule binders, primary screen, biochemical, small-molecule microarray, 635 nm fluorescence (AID 1126); settings: small-molecule microarray binding, fluorescence 635 nm; higher = more signal;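 further: printed compound slides probed with Chrdl2 protein at 4 µg/mL for 1 h at 4 C; score merges 667 nm emission intensity with signal to noise over three replicate slides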
[10] = target: Concanavalin-A (Canavalia ensiformis) (UniProt P02866); test: ConA small-molecule binders, primary screen, artefact control for SMM control protein annotation, biochemical, small-molecule microarray, Alexa647 label, 635 nm (AID 1127); settings: ConA-A647 binding fluorescence, higher = more signal;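 further: z combines 667 nm emission intensity with signal-to-noise across three replicate slides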
Concanavalin-A (Canavalia ensiformis), sequence (P02866 whole entry, looked up): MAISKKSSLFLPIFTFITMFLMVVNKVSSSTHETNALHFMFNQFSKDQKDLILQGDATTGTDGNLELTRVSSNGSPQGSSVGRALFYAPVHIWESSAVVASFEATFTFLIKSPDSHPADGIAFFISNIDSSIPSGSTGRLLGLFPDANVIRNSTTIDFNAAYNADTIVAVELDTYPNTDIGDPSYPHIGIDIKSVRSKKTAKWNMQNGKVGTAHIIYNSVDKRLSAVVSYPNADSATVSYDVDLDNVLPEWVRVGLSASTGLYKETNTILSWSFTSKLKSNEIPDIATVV

Albumin (Bos taurus), sequence (P02769 whole entry, looked up): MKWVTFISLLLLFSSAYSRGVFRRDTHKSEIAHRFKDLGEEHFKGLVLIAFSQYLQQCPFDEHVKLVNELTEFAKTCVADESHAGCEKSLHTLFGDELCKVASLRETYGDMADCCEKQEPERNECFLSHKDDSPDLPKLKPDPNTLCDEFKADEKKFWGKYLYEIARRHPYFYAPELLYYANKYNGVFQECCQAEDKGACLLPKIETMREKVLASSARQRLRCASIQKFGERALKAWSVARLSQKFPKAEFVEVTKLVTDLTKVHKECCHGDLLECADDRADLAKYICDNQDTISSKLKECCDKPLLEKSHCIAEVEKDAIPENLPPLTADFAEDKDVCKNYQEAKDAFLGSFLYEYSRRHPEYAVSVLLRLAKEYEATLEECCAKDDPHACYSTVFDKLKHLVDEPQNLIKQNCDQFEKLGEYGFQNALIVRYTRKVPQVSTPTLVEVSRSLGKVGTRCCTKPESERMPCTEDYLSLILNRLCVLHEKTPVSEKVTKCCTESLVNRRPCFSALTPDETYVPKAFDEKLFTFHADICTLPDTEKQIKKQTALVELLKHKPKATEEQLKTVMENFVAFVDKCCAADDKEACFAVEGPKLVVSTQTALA

SMILES | composite z-score [1] | composite Z-score [2] | composite z-score [3] | composite z-score [4] | composite z-score [5] | composite z-score [6] | composite z-score [7] | composite z-score [8] | composite z-score [9] | composite z-score [10]
C=C[C@@H](OC)[C@H](O)c1ccc(OC)c(O)c1 | 0.346 and 0.226 | 0.767 (inactive) and -1.19 (inactive) | -0.0044 and -0.521 | -0.0212 and -0.163 | -0.189 and 0.232 | -0.0302 and 0.043 | -0.37 and -0.649 | 0.043 and -0.955 | 1.11 and -0.52 | -0.847 and -1.4
C=CCN(CCCCC)C(=O)C(c1cccs1)N(C(=O)/C=C\C(=O)O)c1ccc(CCO)cc1 (stereo not given) | 0.516 and -0.0786 | 0.598 (inactive) and -0.378 (inactive) | -0.499 and -0.508 | -0.183 and -0.0859 | 0.821 and 0.562 | 0.455 and -0.0142 | 0.411 and 0.0933 | -0.815 and -0.524 | -0.96 and -1.97 | -0.222 and -0.806
CCOC(=O)C[C@H]1[C@H](OC(=O)c2ccccc2-c2ccccc2)[C@@H](NC(=O)c2ccccc2)c2cc(OCCCO)ccc2N1C(=O)c1ccc2ccccc2n1 | 0.369 and 0.645 | 0.095 (inactive) and 0.291 (inactive) | 0.0223 and 0.228 | -0.0073 and -0.0357 | 0.348 and 0.0749 | 0.25 and 0.958 | 0.0741 and 0.356 | 0.443 and 1.2 | 0.243 and 0.175 | 0.436 and 1.04
CCOC(=O)C[C@H]1[C@H](OC(=O)c2ccccc2-c2ccccc2)[C@@H](NC(=O)Cc2ccc(OC)cc2)c2cc(OCCCO)ccc2N1C(=O)c1ccc2ccccc2n1 | 0.0759 and 0.46 | -0.252 (inactive) and -0.128 (inactive) | -0.0347 and -0.0608 | -0.14 and 0.0777 | -0.156 and 0.0959 | 0.411 and 1.57 | -0.264 and 0.286 | -0.636 and 0.641 | -0.0194 and -0.181 | 0.0022 and 0.662
CC(C)N1CC=CC23O[C@@H]4C=CCCOC(=O)C4[C@H]2C(=O)N(C(C)CO)[C@@H]3C1=O (stereo not given in full) | -0.579 and 0.131 | 0.238 (inactive) and 0.848 (inactive) | -0.222 and -0.215 | 0.502 and -0.221 | 0.958 and 0.808 | 1.24 and -0.13 | 0.866 and -0.361 | 0.967 and -0.516 | -2.61 and -1.23 | 0.0938 and -1.42
C=CCN(C(=O)C1N(c2ccc(CCO)cc2)C(=O)C2C(C(=O)O)C3C=CC21O3)c1ccc(OC)cc1 (stereo not given) | -0.326 and -0.0621 | -0.177 (inactive) and -0.773 (inactive) | -0.285 and -0.585 | -0.14 and -0.0932 | 0.93 and 0.471 | -0.188 and -0.412 | -0.0393 and -0.133 | 0.0118 and -1.55 | -0.726 and -2.53 | 0.287 and -1.64
O=C(NN=C1C[C@@H](O)[C@@H](O)[C@@H]2[C@@H]3C(=O)N(Cc4ccc5c(c4)OCO5)C(=O)[C@@H]3CC[C@H]12)OCc1ccccc1 | -0.401 | -0.0252 (inactive) | 0.157 | -0.11 | -0.612 | -0.648 | -0.21 | 0.0918 | -0.556 | -0.232
C=CCN(CCCCC)C(=O)C(c1cccs1)N(C(=O)/C=C\C(=O)O)c1c(Cl)cccc1CO (stereo not given) | -0.678 and -0.603 | -0.798 (inactive) and 0.414 (inactive) | -0.533 and -0.396 | -0.057 and -0.187 | 0.91 and 0.768 | -0.774 and -0.96 | 1.62 and -0.0008 | -1.09 and -1.41 | -2.67 and -1.87 | -0.906 and -1.52
C=CCN(Cc1ccccc1)C(=O)C1N(CCCCCCO)C(=O)C2C(C(=O)O)C3C=CC21O3 (stereo not given) | -0.198 and 0.768 | -0.461 (inactive) and -0.2 (inactive) | -0.541 and -0.445 | -0.14 and -0.154 | 0.812 and 0.904 | -0.376 and -0.155 | -0.694 and -0.332 | -0.442 and -1.97 | -3.18 and -2.25 | -0.588 and -2.21
CO[C@@H]1C=CCC(=O)N2CCC[C@H]2C(=O)OC[C@H](C)C(=O)OC[C@H]1C | 0.987 | 0.392 (inactive) | -0.0077 | 0.012 | 0.403 | -0.555 | -0.795 | 0.216 | 1.01 | -0.607
C=CCN(CCCC)C(=O)C(c1cccs1)N(C(=O)/C=C\C(=O)O)c1c(Cl)cccc1CO (stereo not given) | -0.854 and -0.198 | -0.089 (inactive) and 0.339 (inactive) | -0.589 and -0.431 | -0.162 and -0.147 | -0.3 and 0.0384 | -0.99 and -0.632 | -0.307 and 0.993 | -0.843 and -1.73 | -4.02 and -2.94 | -3.43 and -2.5
CCN1C(=O)[C@H]2[C@H]3[C@H](O)[C@H](O)CC(=NOC[C@@H](O)COCc4ccco4)[C@@H]3CC[C@H]2C1=O | -0.423 and 0.677 | -1.03 (inactive) and -0.471 (inactive) | -0.161 and -0.0026 | -0.17 and -0.234 | -0.473 and 0.753 | -0.945 and 0.351 | -0.0847 and -0.0256 | -0.368 and 0.0907 | 1.54 and 0.0802 | -0.716 and 0.422
C=CCN(CCCC)C(=O)C1N(C(C)(C)CO)C(=O)C2C(C(=O)O)C3C=CC21O3 (stereo not given) | -0.0353 and -0.347 | -0.726 (inactive) and -1.17 (inactive) | -0.589 and -0.497 | -0.161 and 0.544 | 0.909 and 0.619 | 0.12 and -0.103 | -0.2 and -0.226 | -1.62 and -1.72 | -3.25 and -1.75 | -1.25 and -2.32
CC(C)=NOCc1ccc(-c2cn([C@@H]3COC[C@H]3O)nn2)cc1 | 0.655 | 0.43 (inactive) | -0.0179 | -0.131 | -0.132 | 0.355 | -0.116 | -0.103 | 0.329 | 0.0843
C[N+](C)(C)CCCCCCNC(=O)[C@H]1C[C@H]2C(=O)N[C@@H](CCCC[N+](C)(C)C)C(=O)N2[C@H]1c1cccc(OCCO)c1 | -0.239 and -0.101 | 0.891 (inactive) and -0.166 (inactive) | -0.0647 and 0.203 | -0.148 and 0.046 | 0.655 and 0.419 | 0.897 and 0.214 | 0.479 and 0.285 | 0.861 and 0.669 | 1.22 and 1.04 | 0.606 and 0.352
O=C1[C@H]2[C@H]3[C@H](O)[C@H](O)CC(=NOCc4ccccc4)[C@H]3CC[C@H]2C(=O)N1Cc1ccccc1 | 0.273 | -0.283 (inactive) | -0.136 | -0.0729 | 0.0146 | 0.233 | -0.123 | -0.873 | 0.374 | -0.229
